The list is not random: actives were taken first. Their share in the collection is about 21%.
NS1 function inh: influenza NS1 inhibition | Potency, µM (doses to about 46.1 µM), for the others: top-dose activity, positive = more growth | 270,000 tested, 0.4% active; calls by dose curve; also: potency is read from the fitted curve at half-maximal effect; actives are rising curves; nearly all actives have a fitted effect of over 50% in size
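Read-out: OD600 growth recovery of NS1-expressing budding yeast. Cells grown overnight at 30C in -URA glucose medium, washed, resuspended and diluted 1:100 in 2% galactose assay medium, pH 6.0. Same strain lacking NS1 served as positive control.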
Pf growth 48h: inhibits P. falciparum growth in the first generation, 48 h | P. falciparum luciferase growth in erythrocytes, 48 h | Potency, µM (highest dose often 28.7 µM), for inactives: at the highest dose activity change, negative = inhibition, most hits filed as inhibitors | AID 504832 | 310,000 tested, 5.9% active; also: potency is read from the fitted curve at half-maximal effect; % is scaled to controls: 0 for no effect and ±100 for the full control effect
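Erythrocytes infected with P. falciparum carrying an integrated firefly luciferase reporter (2% hematocrit, 0.1% parasitemia final) were exposed to compounds in RPMI 1640 with 0.5% Albumax at 37 C, 5% CO2. Growth inhibition was scored as reduced luminescence.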
Pf growth 96h: P. falciparum growth inhibition at 96 hour, primary screen for plastid delayed-death inhibitors; P. falciparum luciferase reporter growth, 96 h; Potency, µM (doses to about 28.7 µM), for inactives: top-dose activity change, negative = inhibition, actives largely listed as inhibitors; 320,000 tested, 6.9% active; AID 504834; also: potency is read from the fitted curve at half-maximal effect; % is scaled to controls: 0 for no effect and ±100 for the full control effect
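Parasite growth measured via integrated firefly luciferase reporter in P. falciparum. Infected erythrocytes at 2% hematocrit, 0.05% parasitemia final were treated 96 hours at 37 C under 5% CO2, and luminescence was read.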
Cycloheximide cs: affects cycloheximide protein synthesis inhibition readout, counter-screen. 300,000 tested, 12% active. max response, %. cell reporter, cycloheximide protein synthesis inhibition counterscreen. AID 2314; in the data active = max response mostly above about 13%, no sharp cut-off; inactive = mostly below about 14%; also: read at 38.3 µM for the half of the compounds with a filed dose; 0% is about no effect
Shiga toxin inh: inhibitors of Shiga toxin in Vero cells; Vero cells, Shiga toxin protein synthesis inhibition reporter; inhibition, % at 38.7 µM; 290,000 tested, 9.2% active; in the data active = inhibition mostly above about 28%, no sharp cut-off; inactive = mostly below about 43%; also: 0% is about no effect
Giardia FBPA inh: Giardia lamblia aldolase inhibition | A8B2U2 | purified Giardia FBPA | Potency, µM (doses to about 59.6 µM), inactives show at the top dose activity, negative = inhibition, actives largely listed as inhibitors | 290,000 tested, 0.71% active | AID 2451; also: potency is read from the fitted curve at half-maximal effect; % is scaled to controls: 0 for no effect and ±100 for the full control effect; nearly all actives have a fitted effect of over 55% in size
Target sequence (A8B2U2 whole entry, looked up): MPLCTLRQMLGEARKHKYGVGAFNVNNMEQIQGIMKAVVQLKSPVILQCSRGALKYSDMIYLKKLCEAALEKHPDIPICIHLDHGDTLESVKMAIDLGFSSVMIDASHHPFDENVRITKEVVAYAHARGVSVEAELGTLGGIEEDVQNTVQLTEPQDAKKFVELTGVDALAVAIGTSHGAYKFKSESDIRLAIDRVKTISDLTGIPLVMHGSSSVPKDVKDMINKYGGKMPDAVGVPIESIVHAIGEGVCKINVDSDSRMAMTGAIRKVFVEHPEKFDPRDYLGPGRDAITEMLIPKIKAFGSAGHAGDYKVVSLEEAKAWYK
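Giardia FBPA (40 nM reagent) was preincubated 10 min at RT with compound (up to 57.5 uM final), then substrate plus GAPDH/TPI/NAD/arsenate coupling system with diaphorase/resazurin was added; resorufin fluorescence (525/598 nm) was read after 20 min.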
An asterisk follows results filed as active; i = inactive; ? = inconclusive; · = no result given; [ ] = another dose, or the depositor's remark. Unless noted, calls follow the shape of the dose curve; as a rule, active = well fitted curve in the direction sought with a large enough effect; inconclusive = small, poorly fitted or top-dose-only effect, or another doubt; inactive = no such curve, though single readings can be large; an effect the other way counts as inactive or inconclusive.

SMILES	NS1 function inh	Pf growth 48h	Pf growth 96h	Cycloheximide cs	Shiga toxin inh	Giardia FBPA inh
CC1CCC(C(C)C)C(OC(=O)COC(=O)c2cc(O)ccc2N)C1 (stereo unspecified)	?	7%	1%	24*	57*	-10%
COc1ccc(N=C/C=C2\C=C(c3ccccc3)OC(C)(C)O2)cc1	-9%	?	?	17*	44	-15%
COc1ccc(S(=O)(=O)N2CCCCC2)cc1NC(=O)CCCOc1ccccc1	·	?	-18%	·	·	·
CCCCC1C2=C(CC(C)(C)CC2=O)OC2=C1C(=O)CC(C)(C)C2	-3%	?	12µM*	-3	-25	5%
O=C(COc1ccccc1C(=O)c1cnn(-c2ccccc2)c1)Nc1ccccc1	-1%	128%	-10%	21*	78	2%
Cc1ccc(SCCOCCN2CCc3ccccc3C2)cc1	-22%	7%	-29%	-2	-5	-8%
O=C(Nc1ccncc1)c1ccc(NS(=O)(=O)c2ccc3[nH]c(=O)[nH]c3c2)cc1	-3%	-5%	?	-2	-14	·
Cc1ccccc1Nc1nnc(SCC2CCCCO2)s1 (stereo unspecified)	-27%	78%	-52%	55*	15*	3%
Clc1ccc(Cn2c(/C=C/c3ccco3)nc3ccccc32)cc1	-24%	?	?	216*	187*	-6%
COc1ccc(C(=O)NCc2ccc3c(c2)OCO3)cc1S(=O)(=O)N(C)Cc1ccccc1	23%	1%	-16%	-2	-8	0%
Cc1ccc(-n2nc3c(=O)n(CCCC(=O)NCc4ccco4)nc(C)c3c2C)cc1	-12%	12µM*	?	6	1	5%
CC1=NOC(=O)/C1=C/c1ccc2c(c1)OCO2	·	?	?	1	-13	-26%
CCCC(=O)Nc1sc2c(c1C#N)CCCC2	-5%	44%	39%	33*	74*	-6%
CCOC(=O)C1CCCN(C(=O)C(CCSC)NC(=O)COc2ccccc2)C1 (stereo unspecified)	·	?	21%	·	·	·
Cc1oc(C(C)(C)C)cc1C(=O)Nc1cccc(/C=C/C(=O)O)c1	-1%	2%	3%	3	54	13%
CC(C)c1ccc(NC2CCCN(C(=O)c3cc(C(C)C)nc(N)n3)C2)cc1 (stereo unspecified)	9%	14%	15µM*	8	19	-8%
C#CCN(C)CCCOc1ccc(Cl)cc1Cl	-16%	33%	4%	27*	81*	-9%
Nc1c(C(=O)O)cnc2c(-c3ccc(Cl)cc3)cnn12	·	124%	i	27*	91	?
Nc1nc(=S)c2ncn([C@@H]3O[C@H](CO)[C@@H](O)[C@H]3O)c2[nH]1	·	10µM*	?	·	·	·
Cn1c(O)c(/C=N/N2CCOCC2)c(=O)n(C)c1=S	-1%	13µM*	36%	2	-1	-5%
CCn1c(SCC(=O)N2CCCC2)nc2c(c1=O)SCC2	10%	?	?	6	-12	·
O=C(CSc1nnc(-c2ccco2)o1)Nc1ccccc1Cl	-16%	174%	146%	16*	13	·
Cn1c(=NC(=O)c2ccc(S(=O)(=O)N3CCCc4ccccc43)cc2)sc2cc(S(C)(=O)=O)ccc21	12%	?	?	-4	0	-2%
O=C(c1ccc(-n2cncn2)c([N+](=O)[O-])c1)N1CCN(S(=O)(=O)c2ccc(Cl)cc2)CC1	-1%	?	4.7µM*	1	-10	·
COc1ccc(-n2c(C)cc(C)c(C(C)=O)c2=S)cc1	-3%	15µM*	12µM*	-3	-3	0%
SMILES	NS1 function inh	Pf growth 48h	Pf growth 96h	Cycloheximide cs	Shiga toxin inh	Giardia FBPA inh
Cc1nc2cnc(OCc3ccccc3)nc2n(CCc2ccccc2)c1=O	·	·	·	·	·	3%
C/C(=N/NS(=O)(=O)c1ccc(C)cc1C)c1c[nH]c2ccccc12	-7%	10%	-25%	-1	-11	0%
Cn1c(SCC(=O)NCC2CCCO2)nnc1-c1ccco1 (stereo unspecified)	·	1%	-12%	·	·	·
Cc1nn(-c2ccccc2)c(C)c1/C=N/NC(=O)c1cc(C23CC4CC(CC(C4)C2)C3)[nH]n1	0%	3.3µM*	2.1µM*	-2	-7	3%
O=C(O)CC(CC(=O)N1CCN(C(=O)c2ccco2)CC1)c1ccccc1 (stereo unspecified)	0%	124%	23%	10	3	·
Cc1cccc(NC(=O)CSc2nnc(CNC(=O)c3ccco3)n2C)c1	1%	-1%	-4%	-1	-8	4%
O=C(CSc1ccccc1)NNC(=O)c1ccncc1	·	-15%	14%	·	·	·
Cc1nnc2sc(SCc3ccccc3)nn2c1=O	1%	10µM*	?	-1	-13	5%
Cc1cccc(-n2ncc3c(N4CC(C)CC(C)C4)ncnc32)c1 (stereo unspecified)	-3%	·	-91%	39*	80*	-7%
C[C@H]1[C@H](C)CC[C@]2(C=O)CC[C@]3(C)C(=CC[C@@H]4[C@@]5(C)C[C@@H](O)[C@H](O)[C@@](C)(CO)[C@@H]5CC[C@]43C)[C@H]12	·	·	·	-7	11	4%
CC(C)(C)c1nc2ccc(NS(=O)(=O)c3ccc(F)c(F)c3F)cc2[nH]1	-7%	?	20%	-3	-8	?
CC(C(=O)Nc1cc([N+](=O)[O-])ccc1Cl)N1CCN(c2ccccc2O)CC1 (stereo unspecified)	-4%	6.6µM*	?	1	-7	-6%
Cc1cccc(Nc2ncccc2C(=O)O)c1C	-1%	22%	22%	6	7	2%
COc1cc(/C=C2/SC(=O)NC2=O)ccc1OC(=O)c1ccco1	4%	1%	?	-3	-5	-24%
CC(C)(C)OC(=O)NCc1ccc(CNC(=O)c2nc[nH]c2C(=O)N2CCN(c3ccccc3)CC2)cc1	·	13µM*	-27%	·	·	·
O=C(CN1CCN(C2CCCCC2)CC1)Nc1ccc(Br)cc1	·	-8%	7%	10	3	-5%
CCN(CC)S(=O)(=O)c1cccc(NC(=O)CNc2cccc(S(=O)(=O)N3CCCC3)c2)c1	4%	?	?	-2	-10	-3%
O=C1CSc2nc3ccccc3n21	-7%	35%	-7%	21*	19	-3%
O=C(N/N=C/c1ccccc1OC(F)F)NC1CCCCC1	1%	?	?	2	11	-2%
Cc1nc2cc(NC(=O)c3ccc(N4C(=O)CCC4=O)cc3)ccc2s1	·	?	8%	23	34	1%
CC1CCCCN1CC(O)COCc1ccc(Cl)cc1 (stereo unspecified)	-11%	28%	1%	-1	1	7%
COc1cc(OC)c(OC)cc1/C=C/C(=O)c1ccc(NS(=O)(=O)c2ccc(C)cc2)cc1	?	9.3µM*	13µM*	-3	11	-25%
